Data on ten molecules can be found in PubChem BioAssay (NCI).

SMILES strings stand for the structures. Compounds without any hit were thinned out: in the full panel of roughly 79,000, 15% have a hit. Unmarked numbers belong to inactive results. Activity calls are given as the source filed them. Cut-off read from the data, not from the text of the source: active = growth inhibition above about 70%; inactive = the rest.

Test [1] in a line: NCI Yeast Anticancer Drug Screen. Data for the rad50 strain (AID 155).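 Note: 0% = growth of vehicle-only cultures of the same strain.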 Conditions: S. cerevisiae rad50 strain growth inhibition, hits give high values. Summed up:
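Yeast carrying a defined DNA repair defect were exposed to test compounds, and growth was compared with vehicle-treated controls to give percent inhibition.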

Test [2] can be described thus: NCI Yeast Anticancer Drug Screen. Data for the mec2-1 strain (AID 157). Conditions: S. cerevisiae mec2-1 strain, hits give high values. In short, it runs like this: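 Using mec2-1 yeast: add compound, measure growth, express inhibition versus vehicle-treated cultures.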
Test [3] can be described thus: NCI Yeast Anticancer Drug Screen. Data for the sgs1 mgt1 strain (AID 161).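 Note: 0% = growth of cultures given vehicle only.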 Conditions: S. cerevisiae sgs1 mgt1 strain, hits give high values. Summed up:
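Percent growth inhibition was derived by comparing compound-exposed mutant yeast with vehicle-exposed cultures. The strain carries alterations in DNA damage repair.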

The nature of test [4]: NCI Yeast Anticancer Drug Screen. Data for the cln2 rad14 strain (AID 165).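 Note: 0% = growth equal to vehicle treated cultures.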 Conditions: S. cerevisiae cln2 rad14 strain, hits give high values. Summed up:
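Yeast strain cln2 rad14, bearing defects in cell cycle control and DNA repair, serves as the test system; values reflect growth inhibition compared with vehicle.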

Test [5] in a line: NCI Yeast Anticancer Drug Screen. Data for the bub3 strain (AID 167). Conditions: S. cerevisiae bub3 mutant strain, hits give high values. Summed up: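 Compounds were applied to a genetically altered yeast strain carrying a cell-cycle control defect. Growth inhibition was scored against vehicle-treated controls.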
Test [6] is described as follows: NCI Yeast Anticancer Drug Screen. Data for the mlh1 rad18 strain (AID 175). Conditions: S. cerevisiae mlh1 rad18 strain growth inhibition, hits give high values. Summed up: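 Steps: expose repair-defective yeast to compound; measure growth; express inhibition against vehicle-treated controls.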
Where [7] appears, read: at 5.0 µM (retest, dose inferred, filed as 0.5).
The mark [8] stands for this setting: at 50.0 µM (retest, dose inferred, filed as 5.0).

In the case of `CCOC(=O)C(=CCC1NCCc2c1[nH]c1ccccc21)C(=O)OCC` (stereo not given), the growth inhibition is 23% in test [1] (setting [7]); 93% (active) in test [1] (setting [8]); 91.2% (active) in test [1] (at 50.0 µM); 29% in test [2] (setting [7]); 97% (active) in test [2] (setting [8]); 91.7% (active) in test [2] (at 50.0 µM). Also, the growth inhibition in test [3] (setting [7]) was 29%; in test [3] (setting [8]), 63%; in test [3] (at 50.0 µM) it was 93.5% (active); in test [4] (setting [7]), 28%; in test [4] (setting [8]), 59%; in test [4] (at 50.0 µM), 92.2% (active). Further, the growth inhibition in test [5] (setting [7]) is 30%; in test [5] (setting [8]), 98% (active); in test [5] (at 50.0 µM), 92.4% (active); in test [6] (setting [7]), 41%; in test [6] (setting [8]), 97% (active); in test [6] (at 50.0 µM), 91.6% (active).
Regarding `O=C(Nc1cccc(Cl)c1)Oc1c(Br)cc(Br)cc1Br`, the growth inhibition in test [1] (setting [7]) is 18%; in test [1] (setting [8]), 98% (active); in test [1] (at 50.0 µM), 99% (active); in test [2] (setting [7]) it was 22%; in test [2] (setting [8]), 99% (active); in test [2] (at 50.0 µM), 98.7% (active). Further, the growth inhibition in test [3] (setting [7]) was 34%; in test [3] (setting [8]), 98% (active); in test [3] (at 50.0 µM) it was 99% (active); in test [4] (setting [7]) it was -4%; in test [4] (setting [8]), 98% (active); in test [4] (at 50.0 µM), 94.5% (active). Moreover, the growth inhibition in test [5] (setting [7]) is -7%; in test [5] (setting [8]), 99% (active); in test [5] (at 50.0 µM), 97.1% (active); in test [6] (setting [7]), 24%; in test [6] (setting [8]) it was 99% (active); in test [6] (at 50.0 µM), 99.4% (active).
Consider `O=C1CN(c2cccc(Cl)c2)C(=O)CN1/N=C/c1ccc[nH]1`, for which the growth inhibition in test [1] (setting [7]) was 4%; in test [1] (setting [8]) it was -3%; in test [1] (at 50.0 µM), 98.4% (active); in test [2] (setting [7]), 7%; in test [2] (setting [8]), 0%; in test [2] (at 50.0 µM), 99.2% (active). Also, the growth inhibition in test [3] (setting [7]) was 10%; in test [3] (setting [8]) it was 0%; in test [3] (at 50.0 µM) it was 98.7% (active); in test [4] (setting [7]) it was 2%; in test [4] (setting [8]), -3%; in test [4] (at 50.0 µM), 97.9% (active). Further, the growth inhibition in test [5] (setting [7]) is 1%; in test [5] (setting [8]), -3%; in test [5] (at 50.0 µM), 98.3% (active); in test [6] (setting [7]), -3%; in test [6] (setting [8]), -5%; in test [6] (at 50.0 µM), 99% (active).
Take `N#Cc1c2c(c(N=[N+]=[N-])n3c1nc1ccccc13)CCCC2`: the growth inhibition was 47% in test [1] (setting [7]); 95% (active) in test [1] (setting [8]); 87.2% (active) in test [1] (at 50.0 µM); 36% in test [2] (setting [7]); 98% (active) in test [2] (setting [8]); 92.3% (active) in test [2] (at 50.0 µM). Moreover, the growth inhibition in test [3] (setting [7]) was 45%; in test [3] (setting [8]) it was 99% (active); in test [3] (at 50.0 µM) it was 91.5% (active); in test [4] (setting [7]) it was 28%; in test [4] (setting [8]) it was 97% (active); in test [4] (at 50.0 µM), 90% (active). In addition, the growth inhibition is 43% in test [5] (setting [7]); 95% (active) in test [5] (setting [8]); 90.9% (active) in test [5] (at 50.0 µM); 50% in test [6] (setting [7]); 98% (active) in test [6] (setting [8]); 89.7% (active) in test [6] (at 50.0 µM).
For `O=[N+]([O-])c1cc(Cc2cc([N+](=O)[O-])c3cccnc3c2O)c(O)c2ncccc12`, the growth inhibition in test [1] (setting [7]) is 96% (active); in test [1] (setting [8]), 98% (active); in test [1] (at 50.0 µM), 98.3% (active); in test [2] (setting [7]), 89% (active); in test [2] (setting [8]) it was 98% (active); in test [2] (at 50.0 µM), 97.2% (active). Also, the growth inhibition is 85% (active) in test [3] (setting [7]); 98% (active) in test [3] (setting [8]); 98.4% (active) in test [3] (at 50.0 µM); 65% in test [4] (setting [7]); 97% (active) in test [4] (setting [8]); 93.5% (active) in test [4] (at 50.0 µM). Also, the growth inhibition in test [5] (setting [7]) is 73% (active); in test [5] (setting [8]), 98% (active); in test [5] (at 50.0 µM), 97.4% (active); in test [6] (setting [7]), 90% (active); in test [6] (setting [8]), 97% (active); in test [6] (at 50.0 µM), 97.8% (active).
In the case of `CCOC(=O)C[P+](c1ccc(C)cc1)(c1ccc(C)cc1)c1ccc(C)cc1`, the growth inhibition in test [1] (setting [7]) is 39%; in test [1] (setting [8]) it was 96% (active); in test [1] (at 50.0 µM), 96.7% (active); in test [2] (setting [7]), 17%; in test [2] (setting [8]) it was 94% (active); in test [2] (at 50.0 µM) it was 95.6% (active). The growth inhibition is 11% in test [3] (setting [7]); 82% (active) in test [3] (setting [8]); 95.8% (active) in test [3] (at 50.0 µM); 2% in test [4] (setting [7]); 82% (active) in test [4] (setting [8]); 89.2% (active) in test [4] (at 50.0 µM). The growth inhibition in test [5] (setting [7]) was 21%; in test [5] (setting [8]), 88% (active); in test [5] (at 50.0 µM), 91% (active); in test [6] (setting [7]) it was 6%; in test [6] (setting [8]), 93% (active); in test [6] (at 50.0 µM) it was 93.5% (active).
With `CCOc1ccccc1N=Nc1ccc2oc(=O)c(C(=O)Nc3cccc(C)c3)cc2c1`, the growth inhibition in test [1] (setting [7]) is 3%; in test [1] (setting [8]) it was 13%; in test [1] (at 50.0 µM), 52.1%; in test [2] (setting [7]), 3%; in test [2] (setting [8]), -2%; in test [2] (at 50.0 µM), 25.9%. Besides, the growth inhibition in test [3] (setting [7]) is 8%; in test [3] (setting [8]) it was -5%; in test [3] (at 50.0 µM), 64.8%; in test [4] (setting [7]), -4%; in test [4] (setting [8]), 4%; in test [4] (at 50.0 µM), -76%. The growth inhibition in test [5] (setting [7]) is -4%; in test [5] (setting [8]), -12%; in test [5] (at 50.0 µM), 9.9%; in test [6] (setting [7]), 3%; in test [6] (setting [8]) it was 12%; in test [6] (at 50.0 µM), 89% (active).
Turning to `CCCCCCCC[N+](C)(C)Cc1ccc(C[N+](C)(C)CCCCCCCC)cc1`, the growth inhibition in test [1] (setting [7]) is 1%; in test [1] (setting [8]), 24%; in test [1] (at 50.0 µM) it was 8.75%; in test [2] (setting [7]) it was 15%; in test [2] (setting [8]), 26%; in test [2] (at 50.0 µM), 7.5%. Besides, the growth inhibition in test [3] (setting [7]) is 3%; in test [3] (setting [8]), 34%; in test [3] (at 50.0 µM), 1.05%; in test [4] (setting [7]), 0%; in test [4] (setting [8]), 18%; in test [4] (at 50.0 µM), 24.9%. Besides, the growth inhibition is 2% in test [5] (setting [7]); 16% in test [5] (setting [8]); 8.35% in test [5] (at 50.0 µM); 0% in test [6] (setting [7]); 33% in test [6] (setting [8]); 86% (active) in test [6] (at 50.0 µM).
For the molecule `O=c1[nH]c2ccccc2c2cccc(F)c12`, the growth inhibition is 12% in test [1] (setting [7]); 89% (active) in test [1] (setting [8]); 94.2% (active) in test [1] (at 50.0 µM); 10% in test [2] (setting [7]); 76% (active) in test [2] (setting [8]); 71.3% (active) in test [2] (at 50.0 µM). For the same molecule, the growth inhibition in test [3] (setting [7]) was 13%; in test [3] (setting [8]), 88% (active); in test [3] (at 50.0 µM), 94.8% (active); in test [4] (setting [7]) it was 4%; in test [4] (setting [8]) it was 68%; in test [4] (at 50.0 µM) it was 69.5%. Also, the growth inhibition in test [5] (setting [7]) is -8%; in test [5] (setting [8]), 78% (active); in test [5] (at 50.0 µM), 91.8% (active); in test [6] (setting [7]) it was 7%; in test [6] (setting [8]) it was 81% (active); in test [6] (at 50.0 µM), 86.7% (active).
Take `Cc1[nH]c2ccccc2c1SCc1ccccc1`: the growth inhibition in test [1] (setting [7]) is -5%; in test [1] (setting [8]) it was 99% (active); in test [1] (at 50.0 µM) it was 99.2% (active); in test [2] (setting [7]), 2%; in test [2] (setting [8]), 100% (active); in test [2] (at 50.0 µM) it was 99.7% (active). The growth inhibition in test [3] (setting [7]) was 0%; in test [3] (setting [8]), 100% (active); in test [3] (at 50.0 µM), 99.5% (active); in test [4] (setting [7]), -2%; in test [4] (setting [8]) it was 99% (active); in test [4] (at 50.0 µM), 99.3% (active). In addition, the growth inhibition was -6% in test [5] (setting [7]); 99% (active) in test [5] (setting [8]); 99.5% (active) in test [5] (at 50.0 µM); -7% in test [6] (setting [7]); 98% (active) in test [6] (setting [8]); 99.3% (active) in test [6] (at 50.0 µM).
